Data: PubChem BioAssay (NCI)
Compounds without any hit were thinned out: in the full panel of roughly 79,000, 15% have a hit. Cut-off read from the data, not from the text of the source: active = growth inhibition above about 70%; inactive = the rest. Where a SMILES comes first, the peptide text is derived from it. [ ]: non-standard residue; d: D form. The star is where a group is joined. ξ: configuration not given here. Cbz = O=C(OCc1ccccc1)*; ξT = CC(O)C(N)C(=O)O

What was measured:
[1] = NCI Yeast Anticancer Drug Screen. Data for the rad50 strain (AID 155);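 note: 0% = growth of vehicle-only cultures of the same strain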; settings: S. cerevisiae rad50 strain growth inhibition; at 50.0 µM; hits give high values
In short: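 Yeast carrying a defined DNA repair defect were exposed to test compounds, and growth was compared with vehicle-treated controls to give percent inhibition.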

[2] = NCI Yeast Anticancer Drug Screen. Data for the mec2-1 strain (AID 157); settings: S. cerevisiae mec2-1 strain, at 50.0 µM, hits give high values
In short: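 Strain: mec2-1 (DNA repair/cell cycle alteration). Compound exposure, then growth measured; inhibition expressed relative to vehicle.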

[3] = NCI Yeast Anticancer Drug Screen. Data for the sgs1 mgt1 strain (AID 161);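 note: 0% = growth of cultures given vehicle only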; settings: S. cerevisiae sgs1 mgt1 strain, at 50.0 µM, hits give high values
In short: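 Mutant yeast exposed to compound; growth scored against vehicle-only wells.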

[4] = NCI Yeast Anticancer Drug Screen. Data for the cln2 rad14 strain (AID 165);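 note: 0% = growth equal to vehicle treated cultures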; settings: S. cerevisiae cln2 rad14 strain, at 50.0 µM, hits give high values
In short: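 Compounds are applied to the cln2 rad14 yeast strain, and growth is then compared with that of vehicle-treated cultures to give inhibition.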

[5] = NCI Yeast Anticancer Drug Screen. Data for the bub3 strain (AID 167); settings: S. cerevisiae bub3 mutant strain, at 50.0 µM, hits give high values
In short: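 Compounds were applied to a genetically altered yeast strain carrying a cell-cycle control defect. Growth inhibition was scored against vehicle-treated controls.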

[6] = NCI Yeast Anticancer Drug Screen. Data for the mlh1 rad18 strain (AID 175); settings: S. cerevisiae mlh1 rad18 strain growth inhibition; at 50.0 µM; hits give high values
In short: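 Read-out is yeast growth inhibition, calculated against vehicle-only controls. The compound was applied to a strain engineered with DNA damage repair alterations.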

Measured: growth inhibition

O=C(c1ccc2c(c1)C(=O)OC2=O)c1ccc2c(c1)C(=O)OC2=O
inactive: [1] -22.5% | [2] -39.9% | [3] -17.8% | [4] 6.1% | [5] -27.8% | [6] -29.7%

O=C1CN(CN2CCOCC2)C(=O)CN1CN1CCOCC1
inactive: [1] 39.3% | [2] 19.1% | [3] 44% | [4] 18.6% | [5] 36.2% | [6] 32.9%

NCc1ccc(O)c(O)c1
inactive: [1] -13.9% | [2] 19.9% | [3] 15.3% | [4] 13% | [5] 5.6% | [6] 10.1%

CSc1ccc(OC(=O)C(C)NC(=O)C(CO)NC(=O)OCc2ccccc2)cc1 (configuration not stated)
inactive: [1] 5.85% | [2] 1.55% | [3] -1.05% | [4] -2% | [5] -1.6% | [6] 15.2%

O=c1onc2n1-c1cc(Cl)ccc1C(=S)N1CSCC21 (configuration not stated)
inactive: [1] 1% | [2] 8.15% | [3] 13.5% | [4] 5.4% | [5] 2.5% | [6] 11.6%

COc1cc(C2SCC(=O)N2c2ccc(-n3c(-c4ccccc4)nc4ccccc4c3=O)cc2)ccc1O (configuration not stated)
inactive: [1] -12.6% | [2] -8.75% | [3] 10.7% | [4] -36.2% | [5] 3.3% | [6] 22%

Cn1cc(N=P(c2ccccc2)(c2ccccc2)c2ccccc2)c(=O)n(C)c1=O
inactive: [1] -5.8% | [2] 4.15% | [3] -11.1% | [4] 1.35% | [5] -2.15% | [6] 5.55%

Cc1ccc(C2=Nc3ccccc3SC(c3cccc([N+](=O)[O-])c3)C2)cc1 (configuration not stated)
inactive: [1] 11.2% | [2] -12.6% | [3] 11.8% | [4] -9.25% | [5] -6.2% | [6] -1.8%

CC(C)(C)c1ccc(-c2cc3nc(-c4ccccc4)cc(=O)n3[nH]2)cc1
inactive: [1] -8.05% | [2] -30.3% | [3] 10.5% | [4] 5.9% | [5] 10.8% | [6] -0.55%

O=C1C(Cl)=C(NCCCN2CCN(CCCNC3=C(Cl)C(=O)c4ccccc4C3=O)CC2)C(=O)c2ccccc21
inactive: [1] 44.5% | [2] 27.8% | [3] 33.1% | [4] 9.45% | [5] 6.35% | [6] 33.6%

O=C(O)c1cc(=O)c2ccccc2[nH]1
inactive: [1] 4.45% | [2] 8.4% | [3] 1.35% | [4] 6.5% | [5] 8.2% | [6] 17.9%

C#CCNC(=O)ON1C(=O)CCC1=O
inactive: [1] -5.25% | [2] -8.4% | [3] -25.7% | [4] -12.4% | [5] -16.9% | [6] -28.9%

COc1ccc(OC)c(C2=CCCCCC2)c1
inactive: [1] 7.6% | [2] -6.15% | [3] 3.1% | [4] -22.1% | [5] -7.85% | [6] 13.5%

Cc1ccc(-c2ccc(C)cc2)cc1
inactive: [1] -31.2% | [2] -38% | [3] -22.2% | [4] -11.1% | [5] -36.9% | [6] -11.1%

CCCc1ccc(OCC(=O)O)c(OC)c1
inactive: [1] -2.45% | [2] -1.25% | [3] 0.95% | [4] 4.4% | [5] -22.5% | [6] -7.45%

C=C(C)CC1CC(=O)OC1=O (configuration not stated)
inactive: [1] 26% | [2] -16.4% | [3] 13.6% | [4] -21.9% | [5] -9.8% | [6] 4.35%

Cn1c(=O)c2c(nc(OCC[N+](C)(C)C)n2C)n(C)c1=O
inactive: [1] 5% | [2] 11.8% | [3] -0.25% | [4] 33.4% | [5] 1.85% | [6] 2.45%

CC(O)C(NC(=O)CNC(=O)CNC(=O)OCc1ccccc1)C(=O)O (stereo not drawn) (Cbz-Gly-Gly-[ξT]-OH)
inactive: [1] 7.2% | [2] -3.25% | [3] -2.45% | [4] 16.4% | [5] 6.65% | [6] 3.05%

O=C(Nc1cc([N+](=O)[O-])cc2c1[nH]c(=O)c1ccccc12)C(F)(F)F
inactive: [1] 26.2% | [2] -2.8% | [3] 10.8% | [4] -41.2% | [5] -7.4% | [6] -0.25%

CC1=CC2=NC(=O)C(c3ccccc3)C(=O)N2C=C1 (configuration not stated)
inactive: [1] -1.05% | [2] -27.4% | [3] -9.95% | [4] 12.8% | [5] 7.5% | [6] -19.8%

c1ccc(-c2cccc(-c3ccccc3)n2)cc1
inactive: [1] 20.5% | [2] 33.9% | [3] -1.4% | [4] -10.8% | [5] -24.3% | [6] 28.7%

Cc1cc2oc3ccccc3c(=O)c2c(C)c1Cl
inactive: [1] -18.1% | [2] 5.1% | [3] -9.65% | [4] -3.1% | [5] 10.4% | [6] -3.6%

C=CCc1cc(C(=O)O)ccc1OC
inactive: [1] -36.4% | [2] -23.6% | [3] -16.1% | [4] -1.7% | [5] -30.4% | [6] -13.9%

N=c1c2ccccc2c2ccccc2n1O
inactive: [1] 2.15% | [2] -5.05% | [3] -19.1% | [4] -11.4% | [5] -5.75% | [6] -19.4%

N=c1nc2n(cc1F)C1OC(CO)C(O)C1O2 (configuration not stated)
inactive: [1] -18.1% | [2] 7.7% | [3] 15.3% | [4] -37.3% | [5] -0.1% | [6] -8%

C/C=C/C(=O)Nc1cc(C(F)(F)F)ccc1Cl
inactive: [1] 26.6% | [2] -2.3% | [3] -44.5% | [4] 10.8% | [5] 1.4% | [6] 9.15%

C[C@@H]1C[C@H](C)OC(CO)O1 (some centres not stated) (tested in a mixture with another compound)
inactive: [1] 13.4% | [2] -1.3% | [3] 0.25% | [4] 12.2% | [5] -12.6% | [6] 19.3%

CC(C1=CC=C2[C@@H]3CCC4CC(N(C)C)CC[C@]4(C)C3CC[C@]12C)N(C)C=O (some centres not stated)
inactive: [1] 6.8% | [2] 8.6% | [3] -16.2% | [4] 6.35% | [5] 4.45% | [6] 1.65%

C=C(C)C(=O)Oc1ccccc1-c1ccccc1
inactive: [1] 2.55% | [2] -10.2% | [3] -5.5% | [4] 15.6% | [5] 2.65% | [6] -26.5%

COc1ccc(C)cc1N=NC1C(=O)N(C(=O)CC(=O)Nc2ccccc2OC)N=C1c1ccccc1 (configuration not stated)
inactive: [1] 12.8% | [2] -1.5% | [3] -7.4% | [4] 6.55% | [5] 2.35% | [6] 15.3%

Nc1ncnc2c1ncn2C1CCN(CCO)C1=O (configuration not stated)
inactive: [1] -5.55% | [2] -5.55% | [3] -29.1% | [4] -17.4% | [5] -5.2% | [6] -14.8%

CCCCCCCCCCCCN(CC(O)C(O)C(OC1OC(CO)C(O)C(O)C1O)C(O)CO)C(=O)CCCCCCCCCCC (configuration not stated)
inactive: [1] -2.7% | [2] -19.2% | [3] 17.7% | [4] 0.4% | [5] 4.3% | [6] -50.5%

Cn1nc(-c2ccccc2)c(C(=O)/C=C/c2ccccc2)c(N2CCCC2)c1=O
inactive: [1] -22.1% | [2] -11.2% | [3] 3.2% | [4] -4.15% | [5] -21.1% | [6] -19.2%

C/C(=N\N=C(/C)c1ccc(Br)s1)c1ccc(Br)s1
inactive: [1] -42.5% | [2] -35% | [3] -23.7% | [4] -18.3% | [5] -12.8% | [6] -28.1%

C=C(Cl)Cc1c(O)c2c(c(O)c1CC(=C)Cl)C(=O)c1ccccc1C2=O
inactive: [1] -39.2% | [2] -42.7% | [3] -50% | [4] 1.8% | [5] -18.1% | [6] -33.5%

O=C(O)CCCCCCCCCCS(=O)(=O)CCO
inactive: [1] 5.2% | [2] 6.25% | [3] 13.4% | [4] 20.2% | [5] 19.9% | [6] -10%

O=c1oc2nc(-c3ccccc3)[nH]c(=O)c2c2c1CCCC2
inactive: [1] -8.5% | [2] -7.15% | [3] -19.2% | [4] 9.3% | [5] -17.9% | [6] 19.9%
